The results in this text go back to PubChem BioAssay (NCI).

The panel holds about 83,000 compounds, 20% with a hit somewhere; the sample as a whole holds those more often.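 Interpretation: 100, growth as untreated; towards 0, rising growth inhibition; 0, no net growth; 0 to -100, cell death. Compounds scoring below 10 were considered active.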 A number with no mark means an inactive call. Activity calls are given as the source filed them.

Common to all, as to assay: NCI-60 one-dose screen, 48 h (100 = growth as untreated, 0 = no growth, -100 = all killed)
Details in all cases: 10 µM unless noted

The test system of assay [1] is HCT-15 colon.
Assay [2] deals with HT29 colon.
The test system of assay [3] is SNB-75 CNS.
The subject of assay [4] is SNB-19 CNS.
Assay [5] has as its system PC-3 prostate.
For assay [6], the system named is SK-MEL-5 melanoma.
Assay [7] concerns UACC-62 melanoma.
Assay [8] relates to LOX IMVI melanoma.
The test system of assay [9] is SK-MEL-28 melanoma.

On to `CSc1nc(Nc2cccc(NC(=O)CCl)c2)c(C#N)c(-c2cccc([N+](=O)[O-])c2)n1`, for which the growth in [1] is 17.5%; in assay [2], 17.7%; in assay [3] it was 30.5%; in assay [4] it was 83.5%; in assay [5], 30.5%; in assay [6] it was 34.3%. Besides, the figures for the growth in assay [7], in [8] and in assay [9] were 41%, -69.2% (active) and 102%, respectively.

As for `N#Cc1c(-c2ccc(Cl)cc2)nc(N/N=C/c2cccc(Br)c2)nc1N1CCOCC1`, the growth in assay [1] is 8.41% (active); in assay [2] it was 29%; in assay [3], 76.8%; in [4], 107%; in assay [5], 61.2%; in assay [6], 85.6%. Besides, the results for the growth in assay [7], in assay [8] and in assay [9] were 92.6%, 79.8% and 99.5%, respectively.

Regarding `COc1cccc(Nc2nc(SC)nc(-c3cccc([N+](=O)[O-])c3)c2C#N)c1`, the growth in assay [1] is 79.2%; in [2], 78%; in [3], 34%; in assay [4], 67.2%; in [5], 71.2%; in [6] it was 87.2%. Further, the growth in assay [7] is 78.5%; in assay [8], 64.9%; in assay [9], 76.3%.

Turning to `COc1ccc(/C=C(\C#N)C(=O)Nc2cccc(Nc3nc(SC)nc(-c4cccc([N+](=O)[O-])c4)c3C#N)c2)cc1OC`, the growth in [1] is 95.3%; in assay [2] it was 113%; in assay [3], 92%; in [4], 104%; in [5] it was 94.8%; in assay [6], 94.8%. Also, the growth was 97% in assay [7], 97.6% in assay [8] and 105% in assay [9].

In the case of `COc1ccc(-c2nc3ccc(-c4nc5ccc(N6CCN(c7ccc(F)cc7)CC6)cc5[nH]4)cc3[nH]2)cc1OC`, the growth in [1] was 44.7%; in assay [2], 44.3%; in [3] it was 64.3%; in assay [4], 117%; in assay [5], 62.7%; in [7], 60.6%. In addition, the growth is 37.1% in [8] and 90.6% in [9].

On to `Cc1nc2ccccc2n1C(=O)C[C@@H]1NC(=S)NC1=O`, for which the growth in assay [1] is 93%; in assay [2] it was 105%; in assay [3], 74.1%; in assay [4], 98.3%; in [5], 105%; in assay [6] it was 100%. Further, the growth in assay [7] is 97.1%; in assay [8], 95.3%; in [9], 99.2%.

In the case of `COc1cc2nc(N3CCCC3)nc(NCC3CCCCC3)c2cc1OC`, the growth in [1] was -70.9% (active); in assay [2] it was -24.8% (active); in assay [3] it was 93.4%; in assay [4], 82.9%; in [5], 25.1%; in [6] it was -97.7% (active). The growth in assay [8] is -92.8% (active); in assay [9], -86.4% (active).

As for `C=C(C)[C@@H]1CC[C@]2(C(=O)OC)CC[C@]3(C)[C@H](CC[C@@H]4[C@@]5(C)C/C(=C/c6cccc(I)c6)C(=O)C(C)(C)[C@@H]5CC[C@]43C)[C@@H]12`, the growth is 99.3% in assay [1]; 107% in assay [2]; 89.2% in assay [3]; 94% in assay [4]; 96% in assay [5]; 99% in [6]. Further, the growth was 96.5% in assay [7], 91.9% in [8] and 104% in assay [9].

Regarding `COc1cccc(-c2nc3sccn3c2-c2ccnc(NCCCNS(=O)(=O)c3c(Cl)cccc3Cl)c2)c1`, the growth in [1] is 37.7%; in [2], 48.4%; in assay [3] it was 73%; in [4], 78.7%; in assay [5], 35.1%; in [6], 22.8%. Also, the results for the growth in assay [7], in assay [8] and in assay [9] were 25.7%, 54.1% and 90.1%, respectively.

As for `Cc1nc2c3c(-c4ccccc4)c(-c4ccccc4)oc3ncn2n1`, the growth in assay [1] was 101%; in assay [2], 95.8%; in assay [3], 69.9%; in [4], 96.6%; in [5], 91.3%; in assay [6], 96.3%. Besides, the growth in assay [8] was 90.7%; in assay [9] it was 118%.

For `O=C1CC(=NCC(=O)n2c(-c3ccccc3)nc3ccccc32)NN1`, the growth in assay [1] was 99.1%; in assay [2], 108%; in [3], 66.6%; in assay [4] it was 97.7%; in assay [5], 99.2%; in assay [6], 96.6%. The values for the growth in assay [8] and in [9] were 89.9% and 118%, respectively.

Consider `Cn1cc(C(=O)c2nc(-c3c[nH]c4ccc(Br)cc34)no2)c2cc(F)ccc21`, for which the growth was 92.1% in [1]; 102% in assay [2]; 74.8% in assay [3]; 99.1% in assay [4]; 78% in [7]; 95.4% in [8]. Besides, the growth in assay [9] is 105%.

For `Nc1ccc(-c2cc3c(NCc4ccccc4)ncnc3s2)cc1`, the growth in [1] is 82.2%; in assay [2], 103%; in [3] it was 89.2%; in [4] it was 73.6%; in assay [6], 55.7%; in assay [7], 71.8%. Also, the growth in assay [8] is 84.2%; in assay [9], 92.3%.

For the compound `CC(=O)O[C@H]1CC[C@]2(C)[C@H]3CC=C4[C@@H]5CC(C)(C)CC[C@]5(C(=O)NCCNCCN)CC[C@@]4(C)[C@]3(C)CC[C@H]2C1(C)C`, the growth in [1] is -89.3% (active); in assay [2], -92.8% (active); in [3] it was 88%; in [4], 2.09% (active); in assay [5], -44.3% (active); in assay [8], -100% (active). For the same compound, in assay [9], the growth was -85.6% (active).
